Measurements as given in PubChem BioAssay (Tox21).
Results filed as inconclusive are left out. The source made the active and inactive calls. Unless noted, the call rests on the fitted dose curve.

Legend:
[1] = Nuclear factor erythroid 2-related factor 2/antioxidant responsive element (Nrf2/ARE) small molecule agonists: qHTS cell viability counter screen in human keratinocytes (AID 1919968; active means well fitted curve in the direction sought with a large enough effect in the repeat runs; an effect the other way counts as inactive or inconclusive; further: nearly all actives have a fitted effect of over 55% in size)
In short: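 Stably transfected HaCaT (KeratinoSens), 1,500/well. Test agents in DMSO were applied for 23 h, 37 C/5% CO2. CellTiter-Fluor was incubated 1 h before the fluorescence read.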

[2] = Nuclear factor erythroid 2-related factor 2/antioxidant responsive element (Nrf2/ARE) small molecule agonists: luciferase reporter gene qHTS assay in human keratinocytes (AID 1919969); further: nearly all actives have a fitted effect of over 35% in size
[3] = target: Gonadotropin-releasing hormone receptor (Homo sapiens) (UniProt P30968); assay: Human gonadotropin-releasing hormone receptor (GnRHR) small molecule agonists, calcium flux assay in GnRHR-HEK293 cells (AID 1920063); further: nearly all actives have a fitted effect of over 35% in size
In short: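 Stable human GnRHR HEK293 line. 18 h plating, then calcium dye for 1 h at 37 C. Agonist-mode compound addition from DMSO stocks; fluorescence monitored 3 min.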

[4] = target: KiSS-1 receptor (Homo sapiens) (UniProt Q969F8); assay: Human kisspeptin (KISS1R) small molecule agonists, calcium flux assay in KISS1R-HEK293 cells (AID 1920064; active means well fitted curve in the direction sought with a large enough effect in the repeat runs; an effect the other way counts as inactive or inconclusive)
In short: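 After overnight (18 h) culture at 37 C/5% CO2, human KISS1R-HEK293 cells received calcium dye for 1 h, then test compound; emission at 540 nm (excitation 480 nm) was tracked for 3 min.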

[5] = G protein-coupled receptor (GPCR) small molecule agonists, calcium flux assay: HEK293 wild type cell line counter screen (AID 1920065)
In short: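 Following 18 h incubation at 37 C/5% CO2, plates got calcium dye for 1 h; compounds, ATP or DMSO were then pinned in and fluorescence followed kinetically (480/540 nm).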

[6] = p53 small molecule agonists, cell-based qHTS assay with human liver microsomes (AID 1963577)
In short: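 p53RE-bla cells, 4,000/well, compound added after 5 h, with human liver microsomes 0.5 mg/mL and NADPH 0.5 mg/mL final; 16 h at 37 C, then LiveBLAzer 2 h RT, fluorescence.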

[7] = p53 small molecule agonists, cell-based qHTS assay with rat liver microsomes (AID 1963578)
In short: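 p53RE-bla cells, 4,000/well, pre-incubated 5 h, then given compounds plus rat liver microsomes (0.5 mg/mL final) and NADPH (0.5 mg/mL final). Incubation 16 h at 37 C; beta-lactamase reporter read by LiveBLAzer fluorescence after 2 h at room temperature.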

[8] = p53 small molecule agonists, cell-based qHTS assay with human liver microsomes: qHTS cell viability counter screen (AID 1963579); further: nearly all actives have a fitted effect of over 45% in size
In short: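 p53RE-bla cells, 4,000/well, dosed 5 hours after plating, with human liver microsomes (0.5 mg/mL final) plus NADPH (0.5 mg/mL final), 16 hours at 37 C. Viability read as CellTiter-Glo luminescence after 30 min at room temperature.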

[9] = p53 small molecule agonists, cell-based qHTS assay with rat liver microsomes: qHTS cell viability counter screen (AID 1963580); further: nearly all actives have a fitted effect of over 45% in size
In short: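 Cytotoxicity counter screen: intracellular ATP measured by CellTiter-Glo luminescence in the same wells as the beta-lactamase reporter read, on HCT-116 p53RE-bla cells exposed 16 h at 37 C to compounds with rat liver microsomes and NADPH, each 0.5 mg/mL final.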

[10] = p53 small molecule agonists, cell-based qHTS assay: qHTS cell viability counter screen (AID 1963581); further: nearly all actives have a fitted effect of over 45% in size
In short: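 qHTS counter screen: 16 h compound exposure at 37 C of p53RE-bla HCT-116 cells (4,000 per well, seeded 5 h prior), cell viability by ATP luminescence.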

[11] = p53 small molecule agonists, cell-based qHTS assay (AID 1963582; active means well fitted activation curve with a large enough effect in the signal ratio in the repeat runs, not every such curve was filed as active; the % refers to the signal ratio)
In short: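 Measured: fluorescence from cleaved LiveBLAzer substrate. System: p53RE-bla cells, 16 h compound treatment at 37 C, 2 h substrate step at room temperature.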

[12] = target: 5-hydroxytryptamine receptor 2A (Homo sapiens) (UniProt P28223); assay: 5-hydroxytryptamine receptor 2A (HTR2A) small molecule antagonists, cell-based qHTS assay (AID 1963586); further: nearly all actives have a fitted effect of over 45% in size
In short: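 CHO cells stably expressing human HTR2A were plated for 18 h at 37 C, then loaded with calcium dye for 1 h. Compounds were preincubated 5 min at room temperature before DOI (4 nM solution) was added. Kinetic fluorescence was read for 3 min.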

[13] = target: 5-hydroxytryptamine receptor 2A (Homo sapiens) (UniProt P28223); assay: 5-hydroxytryptamine receptor 2A (HTR2A) small molecule agonists, cell-based qHTS assay (AID 1963587); further: nearly all actives have a fitted effect of over 30% in size
In short: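 CHO cells stably expressing human HTR2A, plated 18 h, loaded with calcium dye 1 h at 37 C. Agonist mode: compounds added and intracellular calcium fluorescence recorded kinetically for 2 min at 1 sec intervals.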

[14] = target: Muscarinic acetylcholine receptor M1 (Homo sapiens) (UniProt P11229); assay: Cholinergic receptor muscarinic 1 (CHRM1) small molecule antagonists, cell-based qHTS assay (AID 1963588); further: nearly all actives have a fitted effect of over 40% in size
In short: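 Compounds were tested at 15 concentrations in three independent runs. Dye-loaded CHRM1-CHO cells were exposed 5 min at room temperature before stimulation by acetylcholine added at 50nM. Intracellular calcium was read kinetically on FDSS for 3 min.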

[15] = target: Muscarinic acetylcholine receptor M1 (Homo sapiens) (UniProt P11229); assay: Cholinergic receptor muscarinic 1 (CHRM1) small molecule agonists, cell-based qHTS assay (AID 1963589); further: nearly all actives have a fitted effect of over 35% in size
In short: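 Kinetic fluorescence (1 s intervals) of calcium-sensitive dye in human M1 CHO cells after compound addition; cells pre-incubated 18 h at 37 C/5% CO2 and dye-loaded 1 h.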

[16] = cAMP Responsive Elements (CRE) small molecule agonists, cell-based qHTS assay (AID 1963590)
In short: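 Test agents in DMSO were incubated 3 h at 37 C/5% CO2 with CRE-bla HEK 293T cells seeded 18 h earlier; LiveBLAzer B/G FRET substrate was added and read after 2 h at room temperature.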

[17] = cAMP Responsive Elements (CRE) small molecule antagonists, cell-based qHTS assay (AID 1963591; active means well fitted inhibition curve with a large enough effect in the signal ratio in the repeat runs, not every such curve was filed as active; the % refers to the signal ratio)
In short: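 Reporter line CRE-bla HEK 293T in dialyzed-FBS DMEM; cells preincubated 18 h, treated 3 h with compound plus NKH477 (0.25 uM final); LiveBLAzer FRET, 2 h RT.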

[18] = target: Beta-2 adrenergic receptor (Homo sapiens) (UniProt P07550); assay: Adrenergic beta2 receptor (ADRB2) small molecule antagonists, cell-based qHTS assay (AID 1963592); further: series mostly up to about 92 µM; nearly all actives have a fitted effect of over 50% in size
In short: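 Assay format: CHO-ADRB2 cells, 18-20hr seeding at 37C/5% CO2, then compound plus 1nM isoproterenol agonist mix for 0.5hr RT. Homogeneous time-resolved fluorescence cAMP detection after 1hr, expressed as 665/615 nm ratio.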

[19] = target: D(2) dopamine receptor (Homo sapiens) (UniProt P14416); assay: Dopamine D2 receptor (DRD2) small molecule agonists, cell-based qHTS assay (AID 1963594); further: nearly all actives have a fitted effect of over 35% in size
In short: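 HEK293 cells stably expressing human DRD2, pre-treated with PDE inhibitor Ro20-1724 (0.1 mM final) and compound 10 min at room temperature, then stimulated with NKH477 (200nM […]) for 30 min. cAMP read by HTRF (665/620 nm).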

[20] = target: D(2) dopamine receptor (Homo sapiens) (UniProt P14416); assay: Dopamine D2 receptor (DRD2) small molecule antagonists, cell-based qHTS assay (AID 1963595; active means well fitted inhibition curve with a large enough effect in the signal ratio in the repeat runs, with a control signal flat; the % refers to the signal ratio)
In short: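 Antagonism was scored as restored cAMP in HEK293-DRD2 cells. These cells were stimulated with 200 nM NKH477 and 12 nM quinpirole for 30 min at room temperature, in the presence of 0.1 mM Ro20-1724.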

Measured: Potency

KiSS-1 receptor (Homo sapiens), sequence (Q969F8 whole entry, looked up): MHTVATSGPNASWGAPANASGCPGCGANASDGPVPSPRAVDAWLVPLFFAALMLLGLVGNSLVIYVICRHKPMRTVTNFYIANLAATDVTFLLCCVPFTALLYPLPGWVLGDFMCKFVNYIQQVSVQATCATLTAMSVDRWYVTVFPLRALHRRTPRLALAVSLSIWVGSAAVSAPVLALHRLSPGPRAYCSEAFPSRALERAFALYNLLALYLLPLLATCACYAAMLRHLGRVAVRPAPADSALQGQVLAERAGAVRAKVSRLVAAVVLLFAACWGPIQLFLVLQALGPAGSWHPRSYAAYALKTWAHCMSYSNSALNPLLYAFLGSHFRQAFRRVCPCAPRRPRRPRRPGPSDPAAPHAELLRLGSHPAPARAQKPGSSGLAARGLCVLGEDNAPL
D(2) dopamine receptor (Homo sapiens), sequence (P14416 whole entry, looked up): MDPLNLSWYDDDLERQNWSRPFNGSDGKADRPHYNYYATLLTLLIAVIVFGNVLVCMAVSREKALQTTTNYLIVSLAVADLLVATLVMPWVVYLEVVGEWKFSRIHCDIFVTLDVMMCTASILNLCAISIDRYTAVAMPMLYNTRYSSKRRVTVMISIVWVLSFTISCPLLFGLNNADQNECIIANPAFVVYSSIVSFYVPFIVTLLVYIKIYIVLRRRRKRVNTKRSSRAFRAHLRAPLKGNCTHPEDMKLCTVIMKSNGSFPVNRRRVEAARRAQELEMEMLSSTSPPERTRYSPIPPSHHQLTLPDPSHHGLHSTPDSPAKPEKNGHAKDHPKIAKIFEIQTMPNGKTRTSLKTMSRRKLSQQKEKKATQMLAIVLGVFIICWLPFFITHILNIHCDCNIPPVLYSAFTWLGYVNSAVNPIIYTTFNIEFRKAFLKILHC
5-hydroxytryptamine receptor 2A (Homo sapiens), sequence (P28223 whole entry, looked up): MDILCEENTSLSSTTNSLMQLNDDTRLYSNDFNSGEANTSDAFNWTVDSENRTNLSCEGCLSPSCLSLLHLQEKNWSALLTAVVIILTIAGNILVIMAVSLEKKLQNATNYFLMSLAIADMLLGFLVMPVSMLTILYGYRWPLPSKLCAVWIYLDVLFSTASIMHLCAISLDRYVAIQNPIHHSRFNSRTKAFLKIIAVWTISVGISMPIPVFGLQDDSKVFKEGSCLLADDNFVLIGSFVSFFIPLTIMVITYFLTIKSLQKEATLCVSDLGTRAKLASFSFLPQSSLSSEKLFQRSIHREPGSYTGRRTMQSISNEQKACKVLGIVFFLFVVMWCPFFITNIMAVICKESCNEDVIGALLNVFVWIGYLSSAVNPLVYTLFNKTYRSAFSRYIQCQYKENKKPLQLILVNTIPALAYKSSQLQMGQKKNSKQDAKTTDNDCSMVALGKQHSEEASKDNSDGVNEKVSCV
Beta-2 adrenergic receptor (Homo sapiens), sequence (P07550 whole entry, looked up): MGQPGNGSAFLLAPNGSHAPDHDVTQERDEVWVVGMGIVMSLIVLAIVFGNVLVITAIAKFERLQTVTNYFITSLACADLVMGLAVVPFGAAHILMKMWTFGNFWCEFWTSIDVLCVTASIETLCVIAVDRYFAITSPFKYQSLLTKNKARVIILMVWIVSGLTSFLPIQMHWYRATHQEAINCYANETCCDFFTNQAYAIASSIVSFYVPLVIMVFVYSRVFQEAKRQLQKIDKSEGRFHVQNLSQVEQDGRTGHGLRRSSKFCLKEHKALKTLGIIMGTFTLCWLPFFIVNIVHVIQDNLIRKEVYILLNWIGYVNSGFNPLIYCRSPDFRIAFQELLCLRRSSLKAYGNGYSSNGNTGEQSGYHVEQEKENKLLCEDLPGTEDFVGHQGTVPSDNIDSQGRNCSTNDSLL
Gonadotropin-releasing hormone receptor (Homo sapiens), sequence (P30968 whole entry, looked up): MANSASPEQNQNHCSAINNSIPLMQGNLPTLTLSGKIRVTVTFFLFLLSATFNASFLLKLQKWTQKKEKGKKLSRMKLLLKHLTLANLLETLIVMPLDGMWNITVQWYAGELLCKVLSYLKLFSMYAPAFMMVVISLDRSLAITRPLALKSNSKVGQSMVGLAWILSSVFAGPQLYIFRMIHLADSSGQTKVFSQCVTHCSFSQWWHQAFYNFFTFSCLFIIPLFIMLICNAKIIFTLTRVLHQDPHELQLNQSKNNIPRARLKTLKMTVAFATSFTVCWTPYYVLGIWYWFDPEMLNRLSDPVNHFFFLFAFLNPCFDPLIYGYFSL
Muscarinic acetylcholine receptor M1 (Homo sapiens), sequence (P11229 whole entry, looked up): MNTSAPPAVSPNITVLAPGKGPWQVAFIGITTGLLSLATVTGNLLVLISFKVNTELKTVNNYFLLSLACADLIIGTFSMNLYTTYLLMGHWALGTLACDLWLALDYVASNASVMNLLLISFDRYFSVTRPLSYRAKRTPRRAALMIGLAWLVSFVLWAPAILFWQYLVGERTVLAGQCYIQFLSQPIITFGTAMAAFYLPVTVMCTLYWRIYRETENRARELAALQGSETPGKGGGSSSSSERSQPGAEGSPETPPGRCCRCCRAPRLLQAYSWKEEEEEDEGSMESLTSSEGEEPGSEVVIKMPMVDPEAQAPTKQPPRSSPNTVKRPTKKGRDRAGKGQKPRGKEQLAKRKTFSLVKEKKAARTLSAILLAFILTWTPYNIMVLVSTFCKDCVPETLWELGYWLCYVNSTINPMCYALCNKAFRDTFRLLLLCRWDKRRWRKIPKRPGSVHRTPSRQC

c1ccc(OCCOc2ccccc2)cc1
inactive: [1] | [2] | [3] | [4] | [5] | [6] | [7] | [8] | [9] | [10] | [11] | [12] | [13] | [14] | [15] | [16] | [17] | [18] | [19] | [20]

CCCCC(CC)COC(=O)C(C#N)=C(c1ccccc1)c1ccccc1 (centres undefined)
inactive: [1] | [2] | [3] | [4] | [5] | [6] | [7] | [8] | [9] | [10] | [11] | [12] | [13] | [14] | [15] | [16] | [17] | [18] | [19] | [20]

C=C(C)C(=O)OCC(C)C
inactive: [1] | [2] | [3] | [4] | [5] | [6] | [7] | [8] | [9] | [10] | [11] | [12] | [13] | [14] | [15] | [16] | [17] | [18] | [19] | [20]

COc1ccc(OC)cc1
inactive: [1] | [2] | [3] | [4] | [5] | [6] | [7] | [8] | [9] | [10] | [11] | [12] | [13] | [14] | [15] | [16] | [17] | [18] | [19] | [20]

OCCc1ccccc1
inactive: [1] | [2] | [3] | [4] | [5] | [6] | [7] | [8] | [9] | [10] | [11] | [12] | [13] | [14] | [15] | [16] | [17] | [18] | [19] | [20]

CC(=O)CCC=C(C)C
inactive: [1] | [2] | [3] | [4] | [5] | [6] | [7] | [8] | [9] | [10] | [11] | [12] | [13] | [14] | [15] | [16] | [17] | [18] | [19]

CC(C)OP(=O)(CP(=O)(OC(C)C)OC(C)C)OC(C)C
inactive: [1] | [2] | [3] | [4] | [5] | [6] | [7] | [8] | [9] | [10] | [11] | [12] | [13] | [14] | [15] | [16] | [17] | [18] | [19] | [20]
